Sampled rows, rich in hits. Any-hit rate of the full collection: about 0.75%.
TCR act: activates T cell receptor signaling | primary human leukocytes, anti-CD3, IL-2 HTRF, 48 h | Potency, µM (highest dose often 9.22 µM), actives largely listed as activators | 330,000 tested, under 10 active | AID 504894
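IL-2 produced over 48 hr by a-CD3 bead-stimulated primary human leukocytes exposed to compounds was detected with a homogeneous time-resolved FRET immunoassay, 665nm acceptor signal after 320nm excitation.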
TSHR antag: human thyrotropin receptor antagonism. P16473. TSHR-expressing cells, TSH-stimulated cAMP HTRF, 2 h; hits give low values. activity change, negative = inhibition, % at 11.5 µM. 0.2% of 330,000 active. AID 504810;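 active = activity change below a set negative limit, meaning inhibition stronger than a set level, cut at about -70% in these data; inconclusive = activity change between two set negative limits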
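Antagonism was scored as loss of TSH-driven cAMP in TSHR cells, stimulated with 4nM TSH (EC80) for 2 hours at 37 deg C and detected by homogeneous HTRF competition immunoassay.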
uPA generation: inhibitors of cell surface uPA generation | 0.31% of 330,000 active | cell surface uPA generation assay, qHTS | Potency, µM (top dose mostly 38.3 µM), most hits filed as inhibitors; active = well fitted inhibition curve with a large enough effect; inconclusive = small, poorly fitted or top-dose-only effect; inactive = no such curve, though single readings can be large or run the other way; tested in mouse RAW 264.7 cells; note: nearly all actives have a fitted effect of over 55% in size
PKM2 activator: PKM2 (human) enzyme activation; P14618; purified PKM2, Kinase-Glo ATP luminescence, activation; response scale: 0% is enzyme alone, no compound; Potency, µM (series often up to 57.5 µM), usual class: activators; 0.34% of 260,000 active; note: nearly all actives have a fitted effect of over 55% in size
Target sequence (P14618 whole entry, looked up): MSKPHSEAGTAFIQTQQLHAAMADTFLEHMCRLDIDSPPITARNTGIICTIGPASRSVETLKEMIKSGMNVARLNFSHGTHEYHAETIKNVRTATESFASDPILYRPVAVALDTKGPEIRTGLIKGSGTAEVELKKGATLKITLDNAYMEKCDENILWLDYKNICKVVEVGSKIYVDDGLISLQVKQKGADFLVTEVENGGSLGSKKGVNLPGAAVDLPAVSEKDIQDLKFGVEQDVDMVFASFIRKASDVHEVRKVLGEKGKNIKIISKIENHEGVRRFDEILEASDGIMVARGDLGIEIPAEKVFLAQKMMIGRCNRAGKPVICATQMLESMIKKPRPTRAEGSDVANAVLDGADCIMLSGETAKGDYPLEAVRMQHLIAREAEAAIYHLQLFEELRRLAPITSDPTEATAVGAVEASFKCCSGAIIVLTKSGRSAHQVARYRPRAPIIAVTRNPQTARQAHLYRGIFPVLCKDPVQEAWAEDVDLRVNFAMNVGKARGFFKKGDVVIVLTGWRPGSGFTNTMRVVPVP
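Purified hPK-M2 (>95% pure) converted ADP (0.1 mM final) to ATP with 0.5 mM PEP in 50 mM imidazole pH7.2, KCl, MgCl2, Tween 20, BSA; 1 h at room temperature. ATP detected by Kinase-Glo luminescence.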
HeLa tox: counter-screen for pyruvate kinase M2 activators: HeLa cytotoxicity. HeLa viability, CellTiter-Glo ATP luminescence, 24 h. 230 tested, under 10 active. activity change, negative = cytotoxicity, % at 57.5 µM. AID 1898. shares compounds with PKM2 activator
Numbers stand for hits; . = inactive; ? = inconclusive; / = no result given; [ ] = dose if it differs, or a comment. Unless noted, calls come from the whole dose curve; as a rule, active = well fitted curve in the direction sought with a large enough effect; inconclusive = small, poorly fitted or top-dose-only effect, or another doubt; inactive = no such curve, though single readings can be large; an effect the other way counts as inactive or inconclusive.

SMILES	TCR act	TSHR antag	uPA generation	PKM2 activator	HeLa tox
Cc1cc2c(s1)c1cnn(Cc3ccc(F)cc3)c(=O)c1n2C	/	/	/	/	.
Cc1ccc(-n2cc(S(=O)(=O)c3ccc(C)cc3)[nH]c2=O)cc1	.	.	.	7.1µM	.
COc1ccc(C(=O)N(Cc2ccco2)Cc2cccs2)c(O)c1	/	.	.	.	/
Cc1cc2c(s1)c1cnn(-c3ccccc3)c(=O)c1n2C	.	.	.	/	.
CC1CCN(C(=O)c2ccc(NS(=O)(=O)c3cccc4cccnc34)cc2)CC1	.	.	.	2.8µM	.
Cc1cc2c(s1)c1cnn(Cc3ccccc3)c(=O)c1n2C	/	/	/	/	.
ON=C(CCc1ccccc1)CCc1ccccc1	.	/	.	/	/
COc1cc2c(s1)c1cnn(Cc3ccccc3F)c(=O)c1n2C	/	/	/	/	.
Cc1cc2c(s1)c1cnn(Cc3ccc(S(C)(=O)=O)cc3)c(=O)c1n2C	/	/	/	/	.
COc1cc(OC)c(C(=O)C=Cc2ccc(OC)c(OC)c2)c(OC)c1	.	/	.	/	/
Cn1ccc2cc(S(=O)(=O)N3CCN(S(=O)(=O)c4c(F)cccc4F)CC3)ccc21	/	/	/	/	.
CN(C)C(=O)N1CCN(S(=O)(=O)c2ccc3ccccc3c2)CC1	.	.	.	?	/
CC(C)Oc1ccc(C(=O)Nc2cccc(S(=O)(=O)N3CCCC3)c2)cc1	.	.	.	/	/
Cc1ccc(C)c2[nH]c(=O)c(CN(Cc3ccco3)C(=O)Nc3ccccc3)cc12	.	.	.	7.9µM	?
CCCN1C(=O)S/C(=C/c2ccc(N3CCOCC3)o2)C1=O	.	.	.	1µM	.
COc1ccc(CCC(=O)N2CCN(S(=O)(=O)c3ccc4ccccc4c3)CC2)cc1	.	.	.	0.79µM	.
Cc1ccc(Cn2ncc3c4sc(C)cc4n(C)c3c2=O)cc1	/	/	/	/	.
Cc1ccnc(NS(=O)(=O)c2ccc(NC(=O)c3ccc([N+](=O)[O-])s3)cc2)n1	.	.	.	.	/
CCOc1ccc(N(CC(=O)OC)S(=O)(=O)c2ccc3c(c2)n(C)c(=O)c(=O)n3C)cc1	.	.	.	.	/
Cn1c(SCC(=O)N/N=C/C=C\c2ccco2)nc2ccccc21	.	.	.	7.1µM	.
COc1ccc(C(=O)NCc2ccc3c(c2)OCO3)c(OC)c1	/	.	.	.	/
Cc1nc(Sc2nnnn2C)c2c3c(sc2n1)CCC3	.	.	.	.	/
Cc1nnc2sc(SCC(=O)Nc3nccs3)nn2c1=O	.	.	.	1.4µM	.
CC(C)(C)c1ccc(-c2nc(O)c(CC(=O)O)s2)cc1	/	.	/	.	/
Cc1ccc(SCC(=O)NCc2ccccc2)cc1	.	.	.	.	/
SMILES	TCR act	TSHR antag	uPA generation	PKM2 activator	HeLa tox
CCN1C(=NCCCOC(C)C)N[C@@H](CCc2ccccc2)[C@H](C(=O)NCCCOC(C)C)[C@H]1C	.	.	?	.	/
N#Cc1ccc(CSc2ncnc3c2cnn3Cc2ccccc2)cc1	.	.	.	20µM	.
CCn1c(SCC(=O)N/N=C/C=C\c2ccco2)nc2ccccc21	.	.	.	?	/
C[n+]1c2n(c3ccccc31)N=C(c1ccc(Cl)cc1)CS2	.	.	.	.	/
Cc1cc2c(s1)c1cnn(Cc3ccccc3Cl)c(=O)c1n2C	/	/	/	/	.
COc1cccc(N2CCN(C(=O)C3CCC(=O)N(C4CCCCCC4)C3)CC2)c1 (stereo not drawn)	.	.	.	.	/
Cc1ccc(S(=O)(=O)N2CCCN(S(=O)(=O)c3ccc4ccccc4c3)CC2)cc1	.	.	.	0.71µM	.
CCOc1cc2c(cc1OCC)C(c1ccccc1)N(c1ccccc1)C(=O)C2 (stereo not drawn)	.	.	.	.	/
c1cncc(-c2nn3c(Cn4cnc5ccccc54)nnc3s2)c1	.	.	.	?	/
O=S(=O)(c1ccc2ccccc2c1)N1CCN(S(=O)(=O)c2c(F)cccc2F)CC1	.	.	.	/	?
Cc1cc(C(=O)OCC(=O)N2CCOCC2)c2ccccc2n1	.	.	.	3.5µM	.
CSc1cc2c(s1)c1cnn(Cc3ccccc3F)c(=O)c1n2C	/	/	/	/	.
Cc1nc2ccc(S(=O)(=O)N3CCN(S(=O)(=O)c4c(F)cccc4F)CC3)cc2s1	/	/	/	/	.
CC(C)(C)c1ccc(S(=O)(=O)Nc2cccc(C3OCCCO3)c2)cc1	.	.	.	.	/
Cn1c2cc(C=O)sc2c2cnn(Cc3ccccc3F)c(=O)c21	/	/	/	/	.
CCOc1cc(C)nc(N2CCC(C(=O)NC3CC3)CC2)n1	.	/	.	/	/
Cc1ccc(OC(=O)c2cccc(S(=O)(=O)N3CCCC3)c2)c(-n2nc3ccccc3n2)c1	.	.	.	.	/
COc1cccc(Cn2ncc3c4sc(B(O)O)cc4n(C)c3c2=O)c1	/	.	/	/	/
CCCCc1ccc(-c2csc(/C(C#N)=C\c3ccc(C)o3)n2)cc1	.	.	/	.	/
O=C(Cn1ncc2c3ccccc3n(Cc3ccccc3F)c2c1=O)N1CCN(c2ccccn2)CC1	.	.	.	.	/
S=C(c1ccc(-c2ccc(Cl)cc2Cl)o1)N1CCCC1	.	.	.	8.9µM	.
O=C(CCN1CCN(C(=O)c2ccccc2)CC1)c1ccc(Br)cc1	.	.	.	.	/
O=C(N/C(=C\c1ccc(-c2ccccc2)o1)C(=O)N1CCOCC1)c1ccccc1	.	.	.	.	/
O=C(COc1ccccc1)N1CCN(S(=O)(=O)c2ccc(Br)cc2)CC1	.	.	.	/	/
Cc1cc2c(s1)c1cnn(Cc3ccc(F)cc3F)c(=O)c1n2C	/	/	/	/	.
SMILES	TCR act	TSHR antag	uPA generation	PKM2 activator	HeLa tox
CCCCc1nc2c(c3c1C[C@H](C)OC3)CN(S(=O)(=O)c1ccc(Cl)c3nonc13)CC2	/	/	/	.[11.5 µM]	/
CCc1cc2c(s1)c1cnn(Cc3ccccc3F)c(=O)c1n2C	/	/	/	/	?
Cc1oc(=O)c(NC(=O)c2ccc(Cl)cc2)cc1C(=O)c1ccccc1	.	.	.	6.3µM	.
Cn1c2cc(CO)sc2c2cnn(Cc3ccccc3F)c(=O)c21	/	/	/	/	.
Cc1cccc(OCCSc2nc3c([nH]2)c(=N)ncn3Cc2ccccc2)c1	.	.	.	.	/
CC1(C)CC(=O)N(c2ccc(Cl)c(Cl)c2)C(=O)C1	.	.	.	/	/
O=C(N/N=C/c1cc(Br)ccc1OC(=O)c1ccc(Br)cc1)c1ccncc1	.	.	.	/	/
NCCCn1c(C(=O)c2ccc(Cl)cc2)c2ccc([N+](=O)[O-])cc2[n+]1[O-]	.	.	?	/	/
O=C(/C=C/c1ccco1)NCC1COc2ccccc2O1 (stereo not drawn)	.	.	.	.	/
CCOc1ccc(C(=O)N2CCN(Cc3ccccc3)CC2)cc1	.	/	.	5.6µM	.
O=C(CN1C(=O)N/C(=C\c2cccn2-c2cccc(C(=O)O)c2)C1=O)Nc1ccccc1F	/	/	/	/	.
Cc1oc(=O)c(NC(=O)c2ccccc2)cc1C(=O)c1ccccc1	.	.	.	.	/
Cc1cc2c(s1)c1cnn(CC(=O)NCCc3ccccc3)c(=O)c1n2C	.	.	.	.	/
CC(=O)Nc1cc2c(s1)c1cnn(Cc3ccccc3F)c(=O)c1n2C	/	.	/	/	.
COc1ccc(CCNc2ccc(S(=O)(=O)N3CCCC3)cc2[N+](=O)[O-])cc1	.	.	.	3.2µM	.

Source: PubChem BioAssay
